# From PubChem BioAssay (NCATS)
# Inconclusive results are not listed. A number with no mark means an inactive call. Activity calls are given as the source filed them. The call rests on the fitted dose curve; in most records, active means well fitted inhibition curve with a large enough effect; inconclusive means small, poorly fitted or top-dose-only effect; inactive means flat fitted curve, though single readings scatter.
# Tested on: SC27B
# Assay: qHTS profiling for inhibitors of Plasmodium falciparum proliferation (AID 504749); further: nearly all actives have a fitted effect of over 60% in size;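 on activity, negative = inhibition: 0% = DMSO vehicle and full inhibition = artemisinin control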
# Conditions: P. falciparum in erythrocytes, SYBR Green DNA, 72 h; series mostly up to 28.7 µM; activity, negative = inhibition: at the top concentration
# Summary of the method: (§1)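 Infected RBCs, 0.3% parasitemia/2.5% Hct final; cpd 72 h, 37 C, 5% CO2; lysis buffer with saponin/triton/SYBR Green I, o/n RT dark; FI 485/535; norm. to artemisinin (0.29 uM) and DMSO.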
# Potency means the concentration at half of the fitted maximal effect.
Structure (SMILES),"activity, negative = inhibition",Potency
CCCCC/C=C\C/C=C\C/C=C\C/C=C\CCCC(=O)NCC(=O)O,0.575% [at 2.67 µM],–
CCC(C)(C)c1ccc(O)cc1,4.2%,–
C[C@]12CC[C@@H]3c4ccc(OC(=O)N(CCCl)CCCl)cc4CC[C@H]3[C@@H]1CC[C@@H]2O,5.91%,–
CCCC(C)(COC(N)=O)COC(N)=O,1.44%,–
Cc1nnc2n1-c1ccc(Cl)cc1C(c1ccccc1)=NC2,-4.18%,–
CCC1(CC)C(=O)C=CNC1=O,10%,–
C[C@](O)(CS(=O)(=O)c1ccc(F)cc1)C(=O)Nc1ccc(C#N)c(C(F)(F)F)c1,-9%,–
CN1C(=O)C(O)N=C(c2ccccc2)c2cc(Cl)ccc21 (stereo unspecified),-1.45%,–
Clc1ccc2c(c1)C(c1ccccc1)=NCc1nncn1-2,6.11%,–
O=c1oc2ccccc2c(O)c1Cc1c(O)c2ccccc2oc1=O,0.751% [at 12.8 µM],–
COP(=S)(OC)SCN1C(=O)c2ccccc2C1=O,-3%,–
O=C1CN=C(c2ccccc2)c2cc([N+](=O)[O-])ccc2N1,2.19%,–
COC(=O)C(c1ccccc1)C1CCCCN1 (stereo unspecified),-4.72%,–
CC(C)=CC1C(C(=O)OCN2C(=O)C3=C(CCCC3)C2=O)C1(C)C (stereo unspecified),1.96%,–
O=C1Nc2ccc(Cl)cc2C(c2ccccc2)=NC1O (stereo unspecified),8.42%,–
O=C1Nc2ccc(Cl)cc2C(c2ccccc2Cl)=NC1O (stereo unspecified),-0.0162%,–
CN1C[C@H](C(=O)N[C@]2(C)O[C@@]3(O)[C@@H]4CCCN4C(=O)[C@H](Cc4ccccc4)N3C2=O)C=C2c3cccc4[nH]cc(c34)C[C@H]21,–,0.708 µM (active)
O=C(Nc1ccc(Br)cc1)c1cc(Br)cc(Br)c1O,7.41%,–
COP(=S)(OC)Oc1ccc(SC)c(C)c1,4.36%,–
CCCCCCC(=O)CCCCCC/C=C/C[C@@H](O)[C@H](O)[C@@](N)(CO)C(=O)O,6.24%,–
CN1C(=O)CC(=O)N(c2ccccc2)c2cc(Cl)ccc21,5.83%,–
CC(C)c1cccc(C(C)C)c1O,0.771%,–

# Tested on: TAB109
# Assay: as above
# Conditions: P. falciparum in erythrocytes, SYBR Green DNA, 72 h; series mostly up to 28.7 µM; activity, negative = inhibition: at the top concentration
# Summary of the method: as §1
Structure (SMILES),"activity, negative = inhibition",Potency
CCCCC/C=C\C/C=C\C/C=C\C/C=C\CCCC(=O)NCC(=O)O,-11.7% [at 2.67 µM],–
CCC(C)(C)c1ccc(O)cc1,10.3%,–
C[C@]12CC[C@@H]3c4ccc(OC(=O)N(CCCl)CCCl)cc4CC[C@H]3[C@@H]1CC[C@@H]2O,8.56%,–
CCCC(C)(COC(N)=O)COC(N)=O,6.83%,–
CCC1(CC)C(=O)C=CNC1=O,-1.56%,–
COC1CC(=C(c2cccs2)c2cccs2)C[N+](C)(C)C1 (stereo unspecified),–,10 µM (active)
CN1C(=O)C(O)N=C(c2ccccc2)c2cc(Cl)ccc21 (stereo unspecified),0.582%,–
Clc1ccc2c(c1)C(c1ccccc1)=NCc1nncn1-2,-13.8%,–
O=c1oc2ccccc2c(O)c1Cc1c(O)c2ccccc2oc1=O,4.2% [at 12.8 µM],–
COP(=S)(OC)SCN1C(=O)c2ccccc2C1=O,0.844%,–
O=C1CN=C(c2ccccc2)c2cc([N+](=O)[O-])ccc2N1,10.1%,–
COC(=O)C(c1ccccc1)C1CCCCN1 (stereo unspecified),-20.7%,–
CC(C)=CC1C(C(=O)OCN2C(=O)C3=C(CCCC3)C2=O)C1(C)C (stereo unspecified),6.27%,–
O=C1Nc2ccc(Cl)cc2C(c2ccccc2)=NC1O (stereo unspecified),3.53%,–
O=C1Nc2ccc(Cl)cc2C(c2ccccc2Cl)=NC1O (stereo unspecified),1.82%,–
CN1C[C@H](C(=O)N[C@]2(C)O[C@@]3(O)[C@@H]4CCCN4C(=O)[C@H](Cc4ccccc4)N3C2=O)C=C2c3cccc4[nH]cc(c34)C[C@H]21,–,1.12 µM (active)
O=C(Nc1ccc(Br)cc1)c1cc(Br)cc(Br)c1O,7.82%,–
COP(=S)(OC)Oc1ccc(SC)c(C)c1,5.67%,–
CCCCCCC(=O)CCCCCC/C=C/C[C@@H](O)[C@H](O)[C@@](N)(CO)C(=O)O,3.23%,–
CN1C(=O)CC(=O)N(c2ccccc2)c2cc(Cl)ccc21,5.5%,–
CC(C)c1cccc(C(C)C)c1O,7.18%,–

# Tested on: TAB113
# Assay: as above
# Conditions: P. falciparum in erythrocytes, SYBR Green DNA, 72 h; series mostly up to 28.7 µM; activity, negative = inhibition: at the top concentration
# Summary of the method: as §1
Structure (SMILES),"activity, negative = inhibition",Potency
COc1ccc2c(c1)C13CCCC[C@@H]1C(C2)N(C)CC3 (stereo partly specified),-27.3%,–
CCCCC/C=C\C/C=C\C/C=C\C/C=C\CCCC(=O)NCC(=O)O,3.88% [at 2.67 µM],–
CCC(C)(C)c1ccc(O)cc1,-1.87%,–
C[C@]12CC[C@@H]3c4ccc(OC(=O)N(CCCl)CCCl)cc4CC[C@H]3[C@@H]1CC[C@@H]2O,0.716%,–
CCCC(C)(COC(N)=O)COC(N)=O,11.7%,–
Cc1nnc2n1-c1ccc(Cl)cc1C(c1ccccc1)=NC2,-3.14%,–
CCC1(CC)C(=O)C=CNC1=O,0.301%,–
C[C@](O)(CS(=O)(=O)c1ccc(F)cc1)C(=O)Nc1ccc(C#N)c(C(F)(F)F)c1,0.198%,–
CN1C(=O)C(O)N=C(c2ccccc2)c2cc(Cl)ccc21 (stereo unspecified),-3.42%,–
Clc1ccc2c(c1)C(c1ccccc1)=NCc1nncn1-2,0.667%,–
O=c1oc2ccccc2c(O)c1Cc1c(O)c2ccccc2oc1=O,3.38% [at 12.8 µM],–
COP(=S)(OC)SCN1C(=O)c2ccccc2C1=O,6.32%,–
O=C1CN=C(c2ccccc2)c2cc([N+](=O)[O-])ccc2N1,17.9%,–
COC(=O)C(c1ccccc1)C1CCCCN1 (stereo unspecified),-6.54%,–
CC(C)=CC1C(C(=O)OCN2C(=O)C3=C(CCCC3)C2=O)C1(C)C (stereo unspecified),-4.69%,–
O=C1Nc2ccc(Cl)cc2C(c2ccccc2)=NC1O (stereo unspecified),4.08%,–
O=C1Nc2ccc(Cl)cc2C(c2ccccc2Cl)=NC1O (stereo unspecified),4.88%,–
CN1C[C@H](C(=O)N[C@]2(C)O[C@@]3(O)[C@@H]4CCCN4C(=O)[C@H](Cc4ccccc4)N3C2=O)C=C2c3cccc4[nH]cc(c34)C[C@H]21,–,0.794 µM (active)
O=C(Nc1ccc(Br)cc1)c1cc(Br)cc(Br)c1O,9.07%,–
COP(=S)(OC)Oc1ccc(SC)c(C)c1,5.18%,–
CCCCCCC(=O)CCCCCC/C=C/C[C@@H](O)[C@H](O)[C@@](N)(CO)C(=O)O,4.75%,–
CC(C)c1cccc(C(C)C)c1O,2.2%,–
CCOP(=S)(OCC)Oc1ccc2c(C)c(Cl)c(=O)oc2c1,–,7.94 µM (active)
